Screens: PubChem BioAssay, National Center for Advancing Translational Sciences (NCATS)
Only some compounds are listed: those with a hit (about 21% of all), similar ones and a draw of the others.
CHX counter = affects cycloheximide protein synthesis inhibition readout, counter-screen; 300,000 tested, 12% active; AID 2314; cell reporter, cycloheximide protein synthesis inhibition counterscreen; max response, %; in the data active means max response mostly above about 13%, no sharp cut-off; inactive means mostly below about 14%; further: read at 38.3 µM for the half of the compounds with a filed dose; 0% is about no effect
Shiga inhibitor = blocks Shiga toxin action in Vero cells. Vero cells, Shiga toxin protein synthesis inhibition reporter. 290,000 tested, 9.2% active. AID 2315. inhibition, % at 38.7 µM; in the data active means inhibition mostly above about 28%, no sharp cut-off; inactive means mostly below about 43%; further: 0% is about no effect
Pf growth 48h = inhibits P. falciparum growth in the first generation, 48 h. P. falciparum luciferase growth in erythrocytes, 48 h. Potency, µM (top dose mostly 28.7 µM), for inactives: at the highest dose activity change, negative = inhibition, hits mostly inhibitors. 310,000 tested, 5.9% active; further: potency means the concentration at half of the fitted maximal effect; on the % scale 0 is the no-effect control and ±100 the full control effect
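Luminescence readout; reporter = integrated firefly luciferase in P. falciparum. RBC culture at 2% hematocrit, 0.1% parasitemia final, 37 C/5% CO2; decreased signal taken as growth inhibition.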
Pf growth 96h = inhibits malaria parasite growth, 96 h; Potency, µM (series often up to 28.7 µM), for inactives: top-dose activity change, negative = inhibition, actives largely listed as inhibitors; P. falciparum luciferase reporter growth, 96 h; 320,000 tested, 6.9% active; AID 504834; further: potency means the concentration at half of the fitted maximal effect; on the % scale 0 is the no-effect control and ±100 the full control effect
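Readout is luminescence from an integrated firefly luciferase in P. falciparum. Red cells, 2% hematocrit and 0.05% parasitemia final, were cultured with compound through two parasite generations (96 hours) at 37 C, 5% CO2.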
Sm TGR inh = inhibitors of Schistosoma mansoni thioredoxin glutathione reductase. Q962Y6. purified TGR, DTNB reduction, TNB absorbance 405 nm. Potency, µM (top dose mostly 114 µM), without a hit: at the top dose activity change, negative = inhibition, actives largely listed as inhibitors. 360,000 tested, 3% active. AID 485364; further: potency means the concentration at half of the fitted maximal effect; on the % scale 0 is the no-effect control and ±100 the full control effect; nearly all actives have a fitted effect of over 60% in size
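First, TGR (20 nM dispensed) and NADPH were mixed with compound. Second, a 15 min room-temperature incubation followed. Third, further NADPH and then DTNB were added to start the reaction. Finally, TNB absorbance was monitored kinetically.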
NS1 function inh = influenza NS1 inhibition; Potency, µM (series often up to 46.1 µM), inactives show at the top dose activity, positive = more growth; 270,000 tested, 0.4% active; AID 2326; calls by dose curve; further: potency means the concentration at half of the fitted maximal effect; actives are rising curves; nearly all actives have a fitted effect of over 50% in size
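Growth recovery, yeast-based: influenza A NS1 expressed in S. cerevisiae causes slow growth, and suppressors are detected by OD600. The parent strain without NS1 is used as positive control.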
An asterisk follows results filed as active; ? = inconclusive; · = no result shown; [ ] = remark or other dose. Unless noted, the call rests on the fitted dose curve; in most records, active means well fitted curve in the direction sought with a large enough effect; inconclusive means small, poorly fitted or top-dose-only effect, or another doubt; inactive means no such curve, though single readings can be large; an effect the other way counts as inactive or inconclusive.

SMILES | CHX counter | Shiga inhibitor | Pf growth 48h | Pf growth 96h | Sm TGR inh | NS1 function inh
O=C1Nc2cc(Cl)c(Cl)cc2N(O)N1c1ccccc1 | 30* | 20 | · | 18% | 8% | 18%
CC(CNC(=O)CCS(=O)(=O)c1ccc2c(c1)oc(=O)n2C)c1ccccc1 (configuration not stated) | 1 | 14 | ? | 9.3µM* | -20% | -1%
O=C(O)CSc1nnc(-c2ccc(Cl)cc2)n1-c1ccccc1 | 1 | -15 | 37% | 9.3µM* | 0% | 23%
NC1=C2NC=N[C@@H]2N(C/C=C\c2ccccc2)C=N1 | · | · | · | · | · | -4%
O=C(C1=C[C@@H](C2CC2)C[C@@H](OCc2ccc(CO)cc2)O1)N1CCN(Cc2ccccc2)CC1 | -1 | -17 | ? | ? | 4% | -6%
O=C(/C=C/c1ccccc1Cl)N1CCOCC1 | 19* | 2 | 8% | ? | -6% | -1%
CC(C)(C)OC(=O)NCc1ccc(CNC(=O)c2nc[nH]c2C(=O)N2CCc3ccccc3C2)cc1 | · | · | ? | ? | 3% | ·
Cc1cc(SCC(=O)Nc2ccccc2)n2ncc(-c3ccccc3)c2n1 | -1 | 8 | ? | ? | -1% | -2%
Cc1ccc(NC(=O)c2ccc([N+](=O)[O-])cc2)cc1S(=O)(=O)N(C)C | 40* | 68* | -26% | -19% | -7% | ·
O=[N+]([O-])c1ccc(N=NNc2ccccc2)cc1 | 64* | 185* | 217% | 31% | ? | ·
O=C(CSc1nc2ccccc2c(=O)n1CC1CCCCC1)N1CCOCC1 | -5 | -15 | 9.3µM* | 13µM* | -14% | -57%
CCN(CC)CCNC(=O)c1cc2c(-c3ccc(Cl)cc3)nn(C)c2s1 | 12 | 12 | · | -26% | -9% | -6%
O=C(Nc1cccc(-c2csc(Nc3ccc(Cl)cc3)n2)c1)c1cccc(C(F)(F)F)c1 | 12* | 42* | ? | ? | 9% | -39%
COc1cc(OC)c(OC)cc1/C=C1/Cc2ccccc2C1=O | -5 | -6 | 4% | ? | -17% | 6%
CCOC(=O)N1CCN(C(=O)COc2ccc(Cl)c(C)c2)CC1 | 7 | 21 | 24% | 152% | -7% | 0%
COc1cc(OC)c(OC)cc1/C=C1\CC(C)C/C(=C\c2cc(OC)c(OC)cc2OC)C1=O (configuration not stated) | -1 | 4 | 4.7µM* | ? | -30% | 23%
O=C(Cn1cccc1C(=O)c1ccccc1)NCc1ccccc1Cl | 38* | 75* | 21% | 9% | 6% | -9%
COc1cc([C@@H]2c3cc4c(cc3[C@@H](OC)[C@H]3COC(=O)[C@H]23)OCO4)cc(OC)c1O | 1 | 5 | 10µM* | 12µM* | 10% | -14%
O=CC1=C(N2CCOCC2)/C(=C\c2ccccc2)CC1 | 17 | 23 | 22% | 41% | 25µM* | ·
CC(=O)c1ccc(N2CCN(Cc3nc(Cc4ccccc4)no3)CC2)cc1 | 8 | -1 | ? | ? | 0% | 2%
Cc1ccc2c(c1)COc1c3ccc(C(=O)N4CCOCC4)cc3nn1-2 | 55* | 96* | 101% | 97% | -1% | -6%
COc1cc(NC(=O)C2=C(N3CCOCC3)/C(=C\c3ccc(Br)cc3)CC2)cc(OC)c1OC | -1 | 2 | -8% | 24% | -7% | 7%
Cc1ccc(N/N=C2/CCCNC2=O)cc1 | 11 | 40 | 24% | 89% | 32µM* | 2%
O=C(CCCNS(=O)(=O)c1ccccc1)NCc1ccco1 | -1 | -5 | 32% | 16% | -5% | 1%
CCC1CCCCN1CCCNS(=O)(=O)c1ccc2c(c1)oc(=O)n2C (configuration not stated) | -3 | -7 | 12µM* | 2.9µM* | -5% | 4%
SMILES | CHX counter | Shiga inhibitor | Pf growth 48h | Pf growth 96h | Sm TGR inh | NS1 function inh
CCN(CC)C(=O)CSc1nc2ccccc2c(=O)n1CC1CCCCC1 | -4 | -4 | 4.1µM* | ? | -8% | -11%
O=C(Nc1ccc2c(c1)CCC2)c1cc(F)cc(F)c1 | · | · | 151% | 179% | -6% | ·
Cc1cc(OCC(=O)N2CCCC2)cc(C)c1Cl | 9.4* | -2 | 32% | -30% | 7% | -9%
C=CCn1cccc(C(=O)Nc2cc(OC)cc(OC)c2)c1=O | 26* | 20 | 24% | -1% | -1% | ·
O=C(Nc1cccc(-c2csc(Nc3ccc(Cl)cc3)n2)c1)c1cc([N+](=O)[O-])cc(C(F)(F)F)c1 | 4 | 4 | 1.7µM* | 2.1µM* | 6% | 12%
COc1ccccc1/C=C(\NC(=O)c1ccc(OC)c(OC)c1)C(=O)Nc1cccc([N+](=O)[O-])c1 | 1 | -10 | -10% | 0% | 4% | ?
CCOCCc1nn2c(=O)cc(COC(=O)Cc3ccccc3)nc2s1 | · | · | · | · | -6% | ·
COc1ccccc1C(=O)NCC(=O)NCCc1ccc(Cl)cc1 | -3 | 7 | 1% | -2% | 2% | 9%
Cc1ccc(-c2nc(NC(=O)CSc3ncnc4sc5c(c34)CCC(C)C5)ns2)cc1 (configuration not stated) | · | · | · | · | 0% | ·
COc1ccc(NC(=O)c2cccc(NS(=O)(=O)c3ccccc3)c2)cc1 | -1 | · | 1% | 72% | 4% | 9%
Cc1ccc(S(=O)(=O)c2ncccc2N)cc1 | -5 | -4 | -1% | -2% | -22% | 7%
CCOc1ccc(CCNC(=O)c2cccc(NC3=NC4CS(=O)(=O)CC4S3)c2)cc1 (configuration not stated) | -3 | -4 | -1% | 114% | -22% | 6%
COC(=O)c1ccc(CSc2nc3ccccc3o2)cc1 | 30* | 55* | 181% | 57% | -3% | -43%
Cc1ccccc1/C=C/C(=O)N1CCOCC1 | 31* | 66* | 76% | 31% | 4% | 1%
O=C(O)c1ccccc1N/N=C/C1=C(N2CCOCC2)C(=C\c2ccccc2)/CC1 | 15 | 59* | 10µM* | ? | 16µM* | 4%
O=C(O)c1cc(NN=Nc2ccc(Br)cc2)cc([N+](=O)[O-])c1 | 6 | 6 | 0% | ? | 4% | 9%
Cc1ccc(S(=O)(=O)c2ncccc2[N+](=O)[O-])cc1 | 15 | 8 | · | ? | 0.35µM* | -109%
CC1CCCC(C)N1C(=O)COC(=O)c1c[nH]c2ccccc12 (configuration not stated) | · | · | 19% | -3% | 3% | ·
O=C(Cc1cccc2ccccc12)Nc1nc(-c2cccc([N+](=O)[O-])c2)cs1 | -4 | -5 | 4% | ? | -12% | 10%
CCc1ccc(C(=O)/C=C/NCc2ccc(F)cc2)cc1 | 19* | 49 | ? | ? | -2% | -29%
CC(=O)c1cccc(NC(=O)c2cc(C)nc3c2c(C)nn3-c2cccc(Cl)c2C)c1 | · | · | · | · | 1% | ·
CCCCN(C)C(=O)c1oc2ccc(S(=O)(=O)N3CCCCCC3)cc2c1C | -5 | -18 | ? | ? | -2% | -37%
CC(=O)c1ccc(N/N=C2/CCCNC2=O)cc1 | 22* | 45 | ? | -10% | -3% | -3%
